Test results: PubChem BioAssay (NCATS)
“And” between values parts separate entries of the source, which are not always exact repeats. Equal values may be shown once. Results filed as inconclusive are left out. Entries that show only a call come without a potency. The source holds several records for some structures; these can differ, active in one and inactive in another. The source made the active and inactive calls. Unless noted, calls come from the whole dose curve; as a rule, active = well fitted curve in the direction sought with a large enough effect; inconclusive = small, poorly fitted or top-dose-only effect, or another doubt; inactive = no such curve, though single readings can be large; an effect the other way counts as inactive or inconclusive.

Legend:
[1] = Primary qHTS for inhibitors of nuclear receptor binding SET domain protein 2 (NSD2) in an isogenic RCH-ACV NSD2 p.E1099K mutant (9B) (AID 1645876); note: nearly all actives have a fitted effect of over 70% in size; note: potency is the fitted concentration of half-maximal effect
[2] = Primary qHTS for inhibitors of nuclear receptor binding SET domain protein 2 (NSD2) in an RCH-ACV wild type WT cells (2C) (AID 1645877); note: nearly all actives have a fitted effect of over 70% in size; note: potency is the fitted concentration of half-maximal effect
[3] = target: Rap guanine nucleotide exchange factor 3 (Homo sapiens) (UniProt O95398); test: Confirmatory qHTS for antagonist of cAMP-regulated guanine nucleotide exchange factor 3 (EPAC1) (AID 1645880); note: nearly all actives have a fitted effect of over 55% in size; note: potency is the fitted concentration of half-maximal effect
Rap guanine nucleotide exchange factor 3 (Homo sapiens), sequence (O95398 whole entry, looked up): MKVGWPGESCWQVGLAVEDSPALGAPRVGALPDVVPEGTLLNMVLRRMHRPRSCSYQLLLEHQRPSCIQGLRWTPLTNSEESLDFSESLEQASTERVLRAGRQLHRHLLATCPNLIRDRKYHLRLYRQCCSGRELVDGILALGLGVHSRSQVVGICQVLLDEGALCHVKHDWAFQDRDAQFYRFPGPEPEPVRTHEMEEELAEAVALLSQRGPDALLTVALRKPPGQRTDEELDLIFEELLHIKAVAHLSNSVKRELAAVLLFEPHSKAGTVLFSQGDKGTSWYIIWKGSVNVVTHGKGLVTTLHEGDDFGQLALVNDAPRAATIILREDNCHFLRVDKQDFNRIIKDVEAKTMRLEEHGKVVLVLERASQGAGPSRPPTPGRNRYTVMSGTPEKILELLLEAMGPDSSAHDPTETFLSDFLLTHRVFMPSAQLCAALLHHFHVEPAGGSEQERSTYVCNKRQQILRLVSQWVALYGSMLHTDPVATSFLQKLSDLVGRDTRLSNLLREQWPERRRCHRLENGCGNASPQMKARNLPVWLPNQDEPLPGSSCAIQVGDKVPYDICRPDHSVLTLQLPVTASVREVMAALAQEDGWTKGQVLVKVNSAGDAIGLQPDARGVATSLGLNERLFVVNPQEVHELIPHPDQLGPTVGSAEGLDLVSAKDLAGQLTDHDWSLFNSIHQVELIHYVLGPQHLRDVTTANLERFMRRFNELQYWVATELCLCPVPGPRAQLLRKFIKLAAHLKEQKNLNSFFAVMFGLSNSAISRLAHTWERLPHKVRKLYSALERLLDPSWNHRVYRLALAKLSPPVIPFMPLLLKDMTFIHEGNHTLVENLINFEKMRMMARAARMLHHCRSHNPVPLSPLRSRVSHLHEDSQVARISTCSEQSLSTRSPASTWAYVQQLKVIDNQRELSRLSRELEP
How it was run: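 Nucleotide exchange uses 100 nM EPAC1, 250 nM RAP1B-BODIPY-GDP and 50 uM GDP, with compounds in a concentration-titration series. After 5 min at room temperature, fluorescence (480 nm ex/540 nm em) is read every 5 min for 30 min. Data are normalized to control ATA and DMSO.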

[4] = target: Rap guanine nucleotide exchange factor 3 (Homo sapiens) (UniProt O95398); test: Confirmatory qHTS for agonist of cAMP-regulated guanine nucleotide exchange factor 3 (EPAC1) (AID 1645881);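 note: EPAC1 catalysed release of BODIPY-GDP from Rap1B seen as fluorescence loss; nearly all actives have a fitted effect of over 75% in size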
[5] = target: Rap guanine nucleotide exchange factor 4 (Homo sapiens) (UniProt Q8WZA2); test: Confirmatory qHTS for agonist of cAMP-regulated guanine nucleotide exchange factor 4 (EPAC2) (AID 1645884);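 note: nucleotide exchange releases bodipy-GDP from Rap1 and this lowers its fluorescence; nearly all actives have a fitted effect of over 65% in size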
Rap guanine nucleotide exchange factor 4 (Homo sapiens), sequence (Q8WZA2 whole entry, looked up): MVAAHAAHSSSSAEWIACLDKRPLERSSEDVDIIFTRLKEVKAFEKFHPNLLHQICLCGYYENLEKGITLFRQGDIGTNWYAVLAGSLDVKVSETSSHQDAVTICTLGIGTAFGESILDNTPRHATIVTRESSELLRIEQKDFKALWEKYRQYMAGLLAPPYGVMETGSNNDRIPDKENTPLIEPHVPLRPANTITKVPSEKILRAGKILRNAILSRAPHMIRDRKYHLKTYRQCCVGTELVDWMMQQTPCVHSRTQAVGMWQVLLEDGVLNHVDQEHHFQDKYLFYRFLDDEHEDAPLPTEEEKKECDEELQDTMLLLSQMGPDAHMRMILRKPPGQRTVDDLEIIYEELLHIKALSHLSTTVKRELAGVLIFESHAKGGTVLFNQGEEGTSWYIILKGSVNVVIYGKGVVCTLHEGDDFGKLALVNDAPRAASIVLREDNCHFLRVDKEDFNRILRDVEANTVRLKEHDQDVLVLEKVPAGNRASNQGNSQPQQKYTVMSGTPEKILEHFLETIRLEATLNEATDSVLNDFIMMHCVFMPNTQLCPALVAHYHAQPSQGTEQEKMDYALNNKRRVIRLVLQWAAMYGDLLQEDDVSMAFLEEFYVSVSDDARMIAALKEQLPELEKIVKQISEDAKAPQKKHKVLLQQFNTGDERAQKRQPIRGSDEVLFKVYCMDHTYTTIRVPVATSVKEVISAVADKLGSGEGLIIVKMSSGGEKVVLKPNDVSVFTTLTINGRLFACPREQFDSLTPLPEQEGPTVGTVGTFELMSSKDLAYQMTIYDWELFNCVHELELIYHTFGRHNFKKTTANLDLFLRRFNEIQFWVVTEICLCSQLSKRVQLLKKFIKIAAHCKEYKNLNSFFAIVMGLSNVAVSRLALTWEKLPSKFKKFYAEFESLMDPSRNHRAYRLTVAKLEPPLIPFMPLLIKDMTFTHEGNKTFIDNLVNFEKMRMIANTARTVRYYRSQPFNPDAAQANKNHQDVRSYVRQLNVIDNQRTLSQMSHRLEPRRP

[6] = target: Rap guanine nucleotide exchange factor 4 (Homo sapiens) (UniProt Q8WZA2); test: Confirmatory qHTS for antagonist of cAMP-regulated guanine nucleotide exchange factor 4 (EPAC2) (AID 1645885); note: nearly all actives have a fitted effect of over 25% in size; note: potency is the fitted concentration of half-maximal effect
[7] = target: Nuclear receptor subfamily 1 group I member 3 (Homo sapiens) (UniProt Q14994); test: Primary qHTS for antagonist of constitutive androstane receptor (CAR) against the NCATS DSHEA and TCM libraries (AID 1794836);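 note: HepG2 cells stably expressing hCAR with CYP2B6 luciferase reporter stimulated by CITCO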
Nuclear receptor subfamily 1 group I member 3 (Homo sapiens), sequence (Q14994 whole entry, looked up): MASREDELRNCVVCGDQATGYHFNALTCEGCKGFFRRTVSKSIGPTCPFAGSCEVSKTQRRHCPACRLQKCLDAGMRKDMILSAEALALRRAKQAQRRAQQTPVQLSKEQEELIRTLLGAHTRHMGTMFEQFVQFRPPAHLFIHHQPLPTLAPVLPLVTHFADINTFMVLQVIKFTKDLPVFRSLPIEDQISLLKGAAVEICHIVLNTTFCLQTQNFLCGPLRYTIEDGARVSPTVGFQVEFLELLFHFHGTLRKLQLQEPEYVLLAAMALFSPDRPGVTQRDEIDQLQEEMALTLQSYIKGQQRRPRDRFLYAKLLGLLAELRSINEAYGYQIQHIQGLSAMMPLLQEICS
How it was run: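 HepG2-CYP2B6-hCAR cells, attached 5 h, given compounds plus CITCO agonist […], incubated 24 h at 37 C. Luciferase luminescence read, multiplexed with CellTiter-Fluor viability (Ex/Em 405/540 nm).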

[8] = target: Catechol O-methyltransferase (Homo sapiens) (UniProt P21964); test: Confirmatory Screen for Target Class Profiling of Small Molecule Inhibitors of Methyltransferases (AID 1745852; calls by dose curve); settings: MTase-Glo luminescence, SAH detection, recombinant enzyme; measured here: COMT max response; stronger effect = lower value
Catechol O-methyltransferase (Homo sapiens), sequence (P21964 whole entry, looked up): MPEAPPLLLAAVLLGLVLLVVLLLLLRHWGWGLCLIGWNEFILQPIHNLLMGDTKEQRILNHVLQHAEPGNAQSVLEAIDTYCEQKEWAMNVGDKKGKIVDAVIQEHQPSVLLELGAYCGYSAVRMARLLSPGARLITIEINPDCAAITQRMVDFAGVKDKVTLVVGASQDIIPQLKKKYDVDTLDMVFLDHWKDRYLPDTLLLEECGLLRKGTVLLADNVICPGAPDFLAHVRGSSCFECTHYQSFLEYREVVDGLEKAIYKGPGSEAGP

[9] = target: Guanidinoacetate N-methyltransferase (Homo sapiens) (UniProt Q14353); test: as above; settings: MTase-Glo luminescence, SAH detection, recombinant enzyme; activity change, negative = inhibition: at 57.3 µM (top of the series)
[10] = target: Nicotinamide N-methyltransferase (Homo sapiens) (UniProt P40261); test: as above; settings: MTase-Glo luminescence, SAH detection, recombinant enzyme; measured here: NNMT max response; stronger effect = lower value
Nicotinamide N-methyltransferase (Homo sapiens), sequence (P40261 whole entry, looked up): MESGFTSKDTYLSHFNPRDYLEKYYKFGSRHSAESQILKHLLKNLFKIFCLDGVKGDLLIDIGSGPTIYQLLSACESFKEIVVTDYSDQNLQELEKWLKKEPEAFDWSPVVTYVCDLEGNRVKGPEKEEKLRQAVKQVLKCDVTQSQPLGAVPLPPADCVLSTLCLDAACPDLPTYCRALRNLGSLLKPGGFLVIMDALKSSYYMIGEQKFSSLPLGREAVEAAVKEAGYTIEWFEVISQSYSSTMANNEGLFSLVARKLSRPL

[11] = target: Phenylethanolamine N-methyltransferase (Homo sapiens) (UniProt P11086); test: as above; settings: MTase-Glo luminescence, SAH detection, recombinant enzyme; measured here: PNMT max response; stronger effect = lower value
Phenylethanolamine N-methyltransferase (Homo sapiens), sequence (P11086 whole entry, looked up): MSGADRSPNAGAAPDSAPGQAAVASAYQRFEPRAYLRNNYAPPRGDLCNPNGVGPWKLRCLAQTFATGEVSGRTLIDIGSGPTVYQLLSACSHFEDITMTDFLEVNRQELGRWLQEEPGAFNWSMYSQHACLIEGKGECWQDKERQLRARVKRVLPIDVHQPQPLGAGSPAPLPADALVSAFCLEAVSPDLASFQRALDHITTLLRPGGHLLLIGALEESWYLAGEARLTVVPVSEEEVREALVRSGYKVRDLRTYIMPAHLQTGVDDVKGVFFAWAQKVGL

[12] = NCATS anti-infectives library activity on HEK293 viability as a counter-qHTS vs the C. elegans viability qHTS (AID 1745854);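 note: HEK293 cells exposed to compounds for 24 hr before the viability read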
How it was run: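 Compounds were acoustically plated (several concentrations, 1:5, final up to 41.7 uM), then 1500 HEK293 cells added per well and incubated 24 hr at 37C, 5% CO2. CellTiter-Glo was added and luminescence read after 10 min.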

[13] = NCATS anti-infectives library activity on the primary C. elegans qHTS viability assay (AID 1745855; calls by dose curve; note: potency is the fitted concentration of half-maximal effect); settings: C. elegans worm area imaging, day 7
How it was run: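 Viability read-out is GFP fluorescence of PE254-GFP-FLuc C. elegans, measured by laser cytometry (488 nm) at day 0, 3 and 7. Ten L1 worms per well were incubated 7 days at 21 °C with compounds and bacterial capsules in S medium.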

[14] = target: Rap guanine nucleotide exchange factor 3 (Homo sapiens) (UniProt O95398); test: Counterscreen qHTS for antagonist of cAMP-regulated guanine nucleotide exchange factor 3 (EPAC1) (AID 1645888);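 note: fluorescence loss as bound BODIPY-GDP is released from Rap1B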
How it was run: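 Rap1B–BODIPY-GDP (250 nM) with 50 uM GDP; compounds pin-transferred to 9.74 nM–152 uM final (activator) or from 7.32 nM upwards (inhibitor). Fluorescence Ex/Em 480/540 nm read at 5 and 30 min, then after adding cAMP or buffer, at room temperature.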

## C#CCOC(C(=O)OCCN(C)C)(c1ccccc1)c1ccccc1
[1]
  Potency: inactive
[2]
  Potency: inactive

## N[C@@H](Cc1ccc(N(CCCl)CCCl)cc1)C(=O)O
[1]
  Potency: 2.99 µM (active) and 2.63 µM (active)
[2]
  Potency: 2.66 µM (active) and 2.35 µM (active)

## CC(C)NCC(O)c1ccccc1Cl (stereo unspecified)
[1]
  Potency: inactive
[2]
  Potency: inactive

## NP(N)(=O)NC(=O)c1ccc(F)cc1
[1]
  Potency: inactive
[2]
  Potency: inactive

## CC1OC(C)OC(C)O1 (stereo unspecified)
[1]
  Potency: inactive
[2]
  Potency: inactive

## CC(C)=CC1C(C(=O)OCc2cccc(Oc3ccccc3)c2)C1(C)C (stereo unspecified)
[1]
  Potency: inactive
[2]
  Potency: inactive
[3]
  Potency: inactive
[4]
  outcome: inactive
[5]
  outcome: inactive
[6]
  Potency: inactive

## CCOP(=S)(OCC)Oc1cc(C)nc(C(C)C)n1
[1]
  Potency: inactive
[2]
  Potency: inactive

## CN(C)CCc1ccc(O)cc1
[1]
  Potency: inactive
[2]
  Potency: inactive

## CC(=O)[C@H]1CC[C@H]2[C@@H]3CC[C@H]4C[C@H](O)CC[C@]4(C)[C@H]3C(=O)C[C@]12C
[2]
  Potency: inactive

## CCCC1CCCCN1 (stereo unspecified)
[1]
  Potency: inactive
[2]
  Potency: inactive

## C=C1C[C@@H]2[C@H](CC[C@]3(C)C(=O)CC[C@@H]23)[C@@]2(C)C=CC(=O)C=C12
[1]
  Potency: 16.8 µM (active) and 26.3 µM (active)
[2]
  Potency: 11.9 µM (active) and 18.6 µM (active)

## O=C(O)P(=O)(O)O
[1]
  Potency: inactive
[2]
  Potency: inactive

## CC(C)(N)Cc1ccc(Cl)cc1
[1]
  Potency: inactive
[2]
  Potency: inactive

## C#CCN(C)[C@H](C)Cc1ccccc1
[1]
  Potency: inactive
[2]
  Potency: inactive

## O=c1c(O)c(-c2ccc(O)c(O)c2)oc2cc(O)cc(O)c12
[7]
  outcome: inactive

## Oc1cc(Cl)ccc1Oc1ccc(Cl)cc1Cl
[1]
  Potency: 6.24 µM (active)
[2]
  Potency: 6.24 µM (active)
[4]
  outcome: inactive
[6]
  Potency: 52 µM (active)

## CNC(=O)c1ccc(N2C(=S)N(c3ccc(C#N)c(C(F)(F)F)c3)C(=O)C23CCC3)cc1F
[2]
  Potency: 16.6 µM (active)

## CN1C[C@H](CNC(=O)OCc2ccccc2)C[C@@H]2c3cccc4c3c(cn4C)C[C@H]21
[8]
  activity: -5.5%
[9]
  activity change, negative = inhibition: 5.68%
[10]
  activity: -16.1%
[11]
  activity: -5.43%

## Clc1cccc(N2CCNCC2)c1
[1]
  Potency: inactive
[2]
  Potency: inactive

## COC[C@@H](NC(C)=O)C(=O)NCc1ccccc1
[1]
  Potency: inactive
[2]
  Potency: inactive

## FC(F)(F)c1cccc(C2=CCN(CCc3ccc4ccccc4c3)CC2)c1
[1]
  Potency: inactive
[2]
  Potency: inactive

## O=c1oc2ccccc2c(O)c1C(CC(O)c1ccc(-c2ccc(Br)cc2)cc1)c1ccccc1 (stereo unspecified)
[1]
  Potency: inactive
[3]
  Potency: 15.7 µM (active)
[4]
  outcome: inactive
[5]
  outcome: inactive
[6]
  Potency: 44.1 µM (active)

## Cc1sc2c(c1C)C(c1ccc(Cl)cc1)=N[C@@H](CC(=O)OC(C)(C)C)c1nnc(C)n1-2
[1]
  Potency: 0.372 µM (active)
[2]
  Potency: 0.263 µM (active)
[12]
  outcome: inactive
[13]
  Potency: 4.09 µM (active)

## N[C@@H](Cc1ccc(Oc2cc(I)c(O)c(I)c2)c(I)c1)C(=O)O
[1]
  Potency: inactive
[2]
  Potency: inactive

## Oc1ccccc1-c1ccccc1
[1]
  Potency: inactive
[2]
  Potency: inactive

## CC[N+](CC)(CC)CC
[1]
  Potency: inactive
[2]
  Potency: inactive
[8]
  activity: 2.75%
[9]
  activity change, negative = inhibition: 3.74%
[10]
  activity: -4.15%
[11]
  activity: 4.2%

## COc1ccc2c(c1OC)CN1CCc3cc4c(cc3C1C2)OCO4 (stereo unspecified)
[2]
  Potency: 10.6 µM (active)

## Clc1ccc(COC(Cn2ccnc2)c2ccc(Cl)cc2Cl)cc1 (stereo unspecified)
[4]
  outcome: inactive
[5]
  outcome: inactive
[6]
  Potency: 44.1 µM (active) and inactive
[14]
  outcome: inactive
